CendR NRP1 mod = modulators of CendR peptide binding to NRP-1, primary screen, biochemical, fluorescence polarization, uHTS; 360,000 tested, 0.85% active; inhibition, % at 25 µM; Neuropilin-1 (Homo sapiens), O14786; AID 602438, 2012; FAM-RPARPAR peptide binding to NRP-1;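 active = inhibition or corrected inhibition above about 18%, plus a signal ratio from 0.5 to 1.5, limit read from the data, passing the limit was not always enough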
Yeast superoxide = reduction of superoxide in aged yeast, primary screen, HTS. S. cerevisiae aged cells, superoxide DHE fluorescence; stronger effect = lower value. superoxide response (% of plate mean), % at 10 µM. 330,000 tested, 0.18% active. AID 2690, 2010;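 active = superoxide response under a set limit, about three screen SD below normal, cut at about 65% in these data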;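 also: yeast aged for seven days with compound at 30 °C before DHE staining; 100% = average MFI of all compound-treated wells on the plate with controls excluded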
APOBEC3A inh = APOBEC3A ssDNA deaminase inhibitors, primary screen, selectivity assay for APOBEC3G inhibitor project, biochemical, FAM/TAMRA oligo cleavage fluorescence; 330,000 tested, 0.41% active; inhibition, % at 20 µM; recombinant A3A, FAM/TAMRA ssDNA deamination fluorescence; AID 493011, 2011;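 active = at least 40% inhibition at 20 µM here, with at most 30% in a related deaminase screen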;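 also: plate controls were A3A with DMSO for no effect and wells lacking A3A enzyme for full effect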
Target sequence (P31941 whole entry, looked up): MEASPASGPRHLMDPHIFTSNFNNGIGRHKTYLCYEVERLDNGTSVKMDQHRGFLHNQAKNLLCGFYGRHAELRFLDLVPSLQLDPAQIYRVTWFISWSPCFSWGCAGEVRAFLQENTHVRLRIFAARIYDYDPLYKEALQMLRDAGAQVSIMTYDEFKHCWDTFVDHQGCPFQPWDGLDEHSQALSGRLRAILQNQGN
A3G deaminase = APOBEC3G DNA deaminase inhibitors, primary screen, biochemical, fluorescence, single-stranded DNA substrate, uHTS | recombinant A3G, ssDNA deamination FAM/TAMRA fluorescence | inhibition, % at 20 µM | 330,000 tested, 0.28% active;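 active = inhibition of at least 40% at 20 µM, with no more than 30% in the related APOBEC3A deaminase screen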;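 also: plate controls were DMSO wells with A3G for no effect and wells lacking A3G enzyme for full effect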
ALR H2O2 inh = inhibitors of human ALR sulfhydryl oxidase, primary screen, biochemical, H2O2 detection, HRP-luminol luminescence, single point | inhibition, % (test concentration not listed) | purified ALR, DTT oxidation | AID 485317, 2010 | FAD-linked sulfhydryl oxidase ALR (Homo sapiens), P55789 | 290,000 tested, 3.8% active;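 active = mean replicate inhibition above about 79%, with every replicate also reaching it, limit read from the data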
Target sequence (P55789 whole entry, looked up): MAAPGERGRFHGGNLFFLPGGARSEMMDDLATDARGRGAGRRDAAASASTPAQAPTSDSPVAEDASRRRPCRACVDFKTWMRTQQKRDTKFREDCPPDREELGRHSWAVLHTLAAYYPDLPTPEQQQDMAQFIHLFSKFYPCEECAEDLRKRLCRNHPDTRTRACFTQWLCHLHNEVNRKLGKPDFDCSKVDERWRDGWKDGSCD
M18AAP inhibitor = PfM18AAP inhibitors, malaria aminopeptidase, primary screen, biochemical, QFRET, recombinant enzyme. M18 aspartyl aminopeptidase (Plasmodium falciparum 3D7). H-Glu-NHMec fluorogenic cleavage. inhibition, % at 7.35 µM. 290,000 tested, 1.2% active. AID 1822, 2009;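 active = inhibition above the campaign mean inhibition over all tested compounds plus 3 SD, cut at about 28% in these data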;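 also: 0% = plate median of test compound wells and 100% = 2 mM ZnCl2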
Numbers without * were called inactive; nt = no result given. This is a sample that favours compounds with a hit; in the whole collection about 5.2% have one here.

SMILES	CendR NRP1 mod	Yeast superoxide	APOBEC3A inh	A3G deaminase	ALR H2O2 inh	M18AAP inhibitor
O=C(Cc1c(F)cccc1Cl)Nc1ccc(S(=O)(=O)N2CCCC2)cc1	-1	110	-2	-3	3	-2
COc1ccc(CNc2ccc(N3CCOCC3)cc2)cc1	1	88	-8	-3	99*	-18
O=C(O)CCc1ccc(-c2ccccc2)n1NC(=O)c1sc2ccccc2c1Cl	-9	87	1	-2	98*	4
Nc1cc2nsnc2cc1Br	40*	122	6	8	-5	9
CCOC(=O)c1ccc(NC(=O)COc2ccccc2CNCCc2ccccc2)cc1	-4	74	-1	-8	-5	-12
Cc1ccccc1CS(=O)(=O)c1ccc(C(=O)N2CCOCC2)cc1[N+](=O)[O-]	12	120	-4	-7	1	-3
CC1CCC(C(C)C)C(OP(=O)(c2ccccc2)C(O)c2ccncc2)C1 (stereo not given)	-10	102	-4	-7	-2	0
Cc1ccc(S(=O)(=O)CCSc2cccc(C(=O)O)c2)cc1	2	96	-3	-7	8	-5
CCOCC(=O)Nc1nc2ccc(C)cc2s1	4	92	1	-2	97*	5
Cc1c(Cl)cccc1-c1ccc(/C=N/n2cnnc2)o1	-7	103	2	-3	-1	23
Cc1nn(CC(=O)N/N=C/c2cccs2)c(C)c1[N+](=O)[O-]	12	88	5	8	0	1
O=C(COC(=O)Cc1ccc(Cl)cc1Cl)NCc1ccccc1	-2	nt	nt	nt	nt	nt
COc1cc2[nH]c(=S)nc(NCc3cccnc3)c2cc1OC	-6	99	-3	-5	-3	30*
O=C(CSC1=NCCS1)Nc1cccc(F)c1	6	93	-3	-6	99*	-2
COc1cccc(C(=O)N2N=C(c3ccccc3)CC2(O)C(F)(F)F)c1 (stereo not given)	27*	102	-1	-6	nt	2
COc1ccc(C2CCCN2C(=S)Nc2ccc(C)cc2C)cc1OC (stereo not given)	-2	81	-9	-8	3	1
Cc1sc2nc(CSCC(=O)Nc3ccccc3C#N)[nH]c(=O)c2c1C	-53	97	2	-4	98*	12
Cc1ccc(NC(=S)NC(=O)c2c(-c3ccccc3Cl)noc2C)cc1	3	101	0	1	nt	12
c1ccc(CNc2ccc3c(c2)ncn3C2CCCCC2)nc1	5	93	-5	-4	94*	3
COC(=O)C1=C(C)Nc2ccc(C)cc2S1	-6	96	-2	-11	98*	-5
CC(C)C[C@@H](C)C(=O)N(Cc1ccccc1)c1ccccc1	32*	99	-1	-7	8	nt
CN(C)S(=O)(=O)c1cccc(-c2cn3cccnc3n2)c1	9	98	0	-4	99*	0
CCOC(=O)C1=C(C)N=C2SC(C(=O)OC)=CC(=O)N2C1c1cccc(OC)c1 (stereo not given)	-4	113	-2	-2	-8	3
COc1ccc2c(c1)CCc1sc(NC(=O)c3ccco3)nc1-2	3	96	-4	-7	-36	-2
Cc1ccc(S(=O)(=O)N2CCOCC2)cc1C(=O)OCC(=O)NCc1ccc2c(c1)OCO2	7	91	-2	-2	-3	nt
SMILES	CendR NRP1 mod	Yeast superoxide	APOBEC3A inh	A3G deaminase	ALR H2O2 inh	M18AAP inhibitor
CC1(C(=O)NCCc2c[nH]c3ccccc23)CCN1Cc1ccccc1OC(F)F (stereo not given)	-5	nt	nt	nt	nt	nt
Cn1c(N)c(C(=O)COC(=O)/C=C/c2ccc(F)cc2)c(=O)n(C)c1=O	6	105	2	-1	-4	nt
COCCn1c(C)cc(C(=O)CSc2ccc(NC(C)=O)cc2)c1C	-9	90	-4	1	98*	11
C#CCSc1nc2ccccc2n1C(=O)c1ccc(S(=O)(=O)N2CCCCC2)cc1	11	97	nt	nt	1	-3
O=C1c2ccccc2C(=O)C2OC12 (stereo not given)	nt	124	-3	-8	-131	29*
O=S(=O)(Cc1ccccc1)Nc1ccc(Br)cn1	10	100	-1	-3	-11	2
O=C(NN1C(=O)/C(=C/c2ccc(O)c(O)c2)SC1=S)c1ccccc1	-203	99	1	-1	99*	65*
Cc1c(NC(=O)C2(C)CCCCC2)c(=O)n(-c2ccccc2)n1C	1	99	2	1	1	-12
O=C(Cc1cccs1)N1CCCC(c2nc3c(nnn3Cc3ccccc3Cl)c(=O)[nH]2)C1 (stereo not given)	0	96	-2	-3	-7	3
Cc1ccc(C)c(/C=C/C(=O)c2ccccc(=O)c2O)c1	-36	108	nt	nt	97*	25
COc1ccc(CN(C(=O)Cc2cccs2)C(C(=O)NC2CCCC2)c2ccncc2)cc1 (stereo not given)	12	101	-2	-6	nt	3
CNCC(O)CN(c1ccccc1)c1ccccc1 (stereo not given)	6	102	-1	-6	99*	-7
CCOC(=O)NC(Nc1cc(C)ccn1)(C(F)(F)F)C(F)(F)F	5	101	-6	-6	-1	0
O=C(NNc1c(Cl)cc(Cl)cc1Cl)c1cccc([N+](=O)[O-])c1	10	91	-3	-8	93*	9
Cc1ccccc1N=C1NC(=O)CC(c2ccccc2)S1 (stereo not given)	-9	100	-2	-4	-6	-2
CCCOc1ccc(-c2nc(=S)[nH][nH]2)cc1	-6	87	-4	-1	99*	-27
COc1cc2c(c(OC)c1OC)-c1c(cc3c(c1OC)OCO3)C[C@H](C)[C@@](C)(O)C2	-16	100	1	-1	nt	nt
O=C(c1cn(-c2ccccc2)nc1-c1cccnc1)N1CCN(S(=O)(=O)c2cccc(F)c2)CC1	10	99	4	1	2	nt
CCCN(CCC)Cc1c(C(=O)N/N=C/c2ccc(Br)cc2)nnn1-c1nonc1N	3	101	-1	-4	-5	-7
CCN1CCN(C(=S)NCc2ccc(C)cc2)CC1	0	101	0	-4	-30	-9
CC(NC(=O)c1ccco1)C(=O)N1CC=C(c2ccccc2)CC1 (stereo not given)	-2	71	-4	-7	-11	nt

Source: PubChem
